Consider eight molecules from PubChem BioAssay (NCI).

Several values for one entry are separate records, joined by “and”; a condition that tells them apart may be missing. Identical values can stand only once. About 79,000 compounds went through this panel and 15% of them were active in at least one assay; those are over-represented in the sample as a whole. Unmarked numbers belong to inactive results. Activity calls are given as the source filed them. Cut-off read from the data, not from the text of the source: active = growth inhibition above about 70%; inactive = the rest.

The assay can be described thus: NCI Yeast Anticancer Drug Screen. Data for the rad18 strain (AID 177). Particulars: S. cerevisiae rad18 mutant growth inhibition, hits give high values. How it is done: Growth inhibition of yeast strains with defined genetic alterations is measured as a screen for potential anti-cancer activity. Selected strains with alterations in DNA damage repair or cell cycle control were exposed to compounds and growth inhibition was measured relative to vehicle treated controls. The strain used in this assay is rad18

Regarding `CCOC(=O)[C@H]1Nc2ccc(OC)cc2C2c3ccccc3CC21` (stereo not given in full), the growth inhibition runs as follows: (at 1.2 µM) 1%; (at 3.7 µM) -9%; (at 11.0 µM) 3%; (at 33.0 µM) 56%; (at 100.0 µM) 93% (active).

`CN(C)CCOC1(Cc2ccc(Cl)cc2Cl)CCC(C(C)(C)C)CC1` (stereo not given): the growth inhibition (at 1.2 µM) was 0% and -4%; the growth inhibition (at 3.7 µM) is 0% and -2%; the growth inhibition (at 11.0 µM) was 99% (active) and 98% (active); the growth inhibition (at 33.0 µM) was 99% (active); the growth inhibition (at 100.0 µM) was 99% (active).

On to `COc1cc(C2SCC(=O)N2c2ccc(-c3ccc(-n4c(-c5ccccc5)nc5ccccc5c4=O)cc3)cc2)ccc1O` (stereo not given), for which the growth inhibition (at 1.2 µM) was -3%; the growth inhibition (at 3.7 µM) was -1%; the growth inhibition (at 11.0 µM) is 0%; the growth inhibition (at 33.0 µM) is 3%; the growth inhibition (at 100.0 µM) was 7%.

`COC(=O)/C=C(/C(=O)OC)C(Cl)(Cl)Cl`: the growth inhibition reads like this: (at 1.2 µM) 38%; (at 3.7 µM) 87% (active); (at 11.0 µM) 95% (active); (at 33.0 µM) 98% (active); (at 100.0 µM) 99% (active).

For `O=c1ssc(=Nc2ccccc2)n1-c1ccccc1`, the growth inhibition by setting is: (at 1.2 µM) 4%; (at 3.7 µM) 3%; (at 11.0 µM) -1%; (at 33.0 µM) 13%; (at 100.0 µM) 47%.

As to `COC(=O)C1=C(C(=O)OC)C(C(=O)OC)C(C(=O)OC)C(C(=O)OC)(C(=O)OC)C(C(=O)OC)=C1C(=O)OC` (stereo not given), the growth inhibition is, setting by setting: (at 1.2 µM) -20%; (at 3.7 µM) -21%; (at 11.0 µM) -5%; (at 33.0 µM) 17%; (at 100.0 µM) 51%.

On to `CCOC1Oc2ccccc2-c2nc(N)ncc21` (stereo not given), for which the growth inhibition (at 1.2 µM) was 4%; the growth inhibition (at 3.7 µM) is 7%; the growth inhibition (at 11.0 µM) was -1%; the growth inhibition (at 33.0 µM) is 3%; the growth inhibition (at 100.0 µM) was -2%.

As to `COc1ccc(/C=C2\NC(=S)N(/C=C3\C(=O)Oc4ccccc4C3=O)C2=O)cc1`, the growth inhibition (at 1.2 µM) is -3%; the growth inhibition (at 3.7 µM) was -1%; the growth inhibition (at 11.0 µM) was 1%; the growth inhibition (at 33.0 µM) is 5%; the growth inhibition (at 100.0 µM) was 14%.
